In PubChem BioAssay:
The source made the active and inactive calls. Unless noted, the rule behind the calls is not given here.

Columns and labels:
[1] = system: Wnt5a (protein binding on small-molecule microarray); experiment: small molecules binding Wnt5a protein – biophysical, small-molecule microarray, 635/667 nm fluorescence, primary screen (AID 1142); settings: 635 nm fluorescence, higher = more signal;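 note: fluorescence read at 667 nm with signal to noise per printed feature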
[2] = ATP-based viability of Huh7 replicon cells – cell-based, CellTiter-Glo luminescence, basal, 48 h, cytotoxicity control for HCV replication inhibitor project, primary screen (AID 1143); settings: higher = more signal, called active from +8 up or from −8 down;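 note: Huh7 hepatoma cells carrying a hepatitis C replication reporter with no stimulus; test concentration not given here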
[3] = Pseudomonas biofilm growth suppression – PAO1 strain, BacTiter-Glo luminescence, LB-PBS, primary screen (AID 1144); settings: P. aeruginosa PAO1 biofilm, 12 h, higher = more signal
[4] = basal CRE-LacZ reporter activity in PC12 – cell-based, unstimulated, primary screen (AID 1145); settings: no forskolin, luminescence, 4.5 h, higher = more signal, called active from +8 up or from −8 down
[5] = forskolin-driven CRE-LacZ activity in PC12 – cell-based, CRE-LacZ reporter, forskolin-stimulated, primary screen (AID 1146); settings: luminescence, 4.5 h, higher = more signal, called active from +8 up or from −8 down;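 note: PC12 cells with 6xCRE LacZ reporter stimulated by forskolin 10 µM; beta-galactosidase reporter signal reflecting CREB driven transcription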
[6] = molecular target: Streptavidin (Streptomyces avidinii) (UniProt P22629); experiment: compounds binding control protein streptavidin – biophysical, small-molecule microarray, 635/667 nm fluorescence, artefact control for SMM compound annotation, primary screen (AID 1147); settings: higher = more signal;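 note: signal reflects streptavidin binding to arrayed compounds as a control protein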
Chain of Streptavidin (Streptomyces avidinii) (P22629 whole entry, looked up): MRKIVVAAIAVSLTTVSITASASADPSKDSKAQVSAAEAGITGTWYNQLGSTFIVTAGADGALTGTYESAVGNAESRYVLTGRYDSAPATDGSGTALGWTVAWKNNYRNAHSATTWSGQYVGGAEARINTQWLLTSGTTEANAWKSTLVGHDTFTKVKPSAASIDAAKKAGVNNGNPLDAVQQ

[7] = probe aInhba binding on compound microarray – biochemical, small-molecule microarray, 635/667 nm fluorescence, primary screen (AID 1148); settings: higher = more signal;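 note: score merges 667nm spot fluorescence with signal-to-noise for antibody binding to printed compounds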
[8] = molecular target: Torsin-1A (Homo sapiens) (UniProt O14656); experiment: TOR1A wild-type binding on microarray – cell lysate, small-molecule microarray, lysate, 635/667 nm, primary screen (AID 1149); settings: COS7 hTOR1A-WT lysate, 635 nm fluorescence, higher = more signal
Chain of Torsin-1A (Homo sapiens) (O14656 whole entry, looked up): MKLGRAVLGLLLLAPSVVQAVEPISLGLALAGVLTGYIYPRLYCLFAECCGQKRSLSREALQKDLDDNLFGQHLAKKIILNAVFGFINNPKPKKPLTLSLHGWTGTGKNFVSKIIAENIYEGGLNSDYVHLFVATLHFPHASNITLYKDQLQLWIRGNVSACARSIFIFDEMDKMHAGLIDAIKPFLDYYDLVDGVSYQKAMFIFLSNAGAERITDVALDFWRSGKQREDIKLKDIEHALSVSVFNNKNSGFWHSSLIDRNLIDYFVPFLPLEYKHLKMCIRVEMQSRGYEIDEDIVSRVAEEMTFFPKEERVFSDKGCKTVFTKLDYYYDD

[9] = molecular target: Torsin-1A (Homo sapiens) (UniProt O14656); experiment: torsin A mutant lysate binding on microarrays – cell lysate, small-molecule microarray, COS7 lysate, 635/667 nm fluorescence, primary screen (AID 1150); settings: COS7 hTOR1A mutant lysate, 635 nm fluorescence, higher = more signal;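 note: score pools 667 nm emission and signal to noise measuring lysate protein binding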
[10] = system: Sonic hedgehog protein (Shh); experiment: Sonic hedgehog microarray binding compounds – biochemical, small-molecule microarray, 635/667 nm fluorescence, primary screen (AID 1151); settings: 635 nm fluorescence, higher = more signal;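 note: Shh protein binding to compounds spotted on small-molecule microarray slides; score combines spot fluorescence intensity with signal-to-noise across triplicate slides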
[11] = optical density shifts of acrAB sulA E. coli – strain DRC41, OD650, 48 h, E. coli filamentation inducer project, primary screen (AID 1152); settings: higher = more signal, called active from +8 up or from −8 down;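 note: E. coli MC1000 strain DRC41 lacking acrAB efflux pump and sulA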
[12] = probe aLefty1 binding on compound microarray – biochemical, small-molecule microarray, 635/667 nm fluorescence, primary screen (AID 1153); settings: higher = more signal;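 note: score merges spot fluorescence with signal-to-noise ratio from the scanned slide images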
[13] = plasmodial surface anion channel blockers, osmotic lysis – cell-based, P. falciparum Indochina, OD700, 1 h, primary screen (AID 1154); settings: P. falciparum Indochina infected RBC osmotic lysis, higher = more signal, called active from +8 up or from −8 down
[14] = plasmodial surface anion channel blockers, osmotic lysis – cell-based, P. falciparum Indochina, OD700, 2 h, primary screen (AID 1155);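 note: lysis reports solute entry through the parasite surface anion channel PSAC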; settings: P. falciparum Indochina infected erythrocytes, higher = more signal, called active from +8 up or from −8 down
[15] = changes in parasitized red cell lysis, either direction – P. falciparum Indochina, OD700, 3 h, PSAC antagonist project, primary screen (AID 1156); settings: P. falciparum-infected erythrocytes, osmotic lysis, higher = more signal, called active from +8 up or from −8 down
[16] = plasmodial surface anion channel blockers, osmotic lysis – cell-based, P. falciparum Indochina, OD700, 18 h, primary screen (AID 1157); settings: P. falciparum Indochina infected erythrocytes, osmotic lysis OD700, 18 h; higher = more signal, called active from +8 up or from −8 down
[17] = S6 kinase pathway phospho-S6 level changes – cell-based, A549, cytoblot, luminescence, serum-stimulated, primary screen (AID 1158); settings: 5 h, higher = more signal;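 note: serum-stimulated A549 lung adenocarcinoma cells; signal is phosphorylated S6 detected by cytoblot immunostaining with HRP secondary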
[18] = molecular target: NADPH oxidase 2 (Homo sapiens) (UniProt P04839); experiment: compounds shifting NOX2 Amplex Red fluorescence – cell-based, HEK293-NOX2, PMA-stimulated, NOX inhibitor project, primary screen (AID 1159); settings: 45 min, higher = more signal, called active from +8 up or from −8 down; note: test concentration not given here
Chain of NADPH oxidase 2 (Homo sapiens) (P04839 whole entry, looked up): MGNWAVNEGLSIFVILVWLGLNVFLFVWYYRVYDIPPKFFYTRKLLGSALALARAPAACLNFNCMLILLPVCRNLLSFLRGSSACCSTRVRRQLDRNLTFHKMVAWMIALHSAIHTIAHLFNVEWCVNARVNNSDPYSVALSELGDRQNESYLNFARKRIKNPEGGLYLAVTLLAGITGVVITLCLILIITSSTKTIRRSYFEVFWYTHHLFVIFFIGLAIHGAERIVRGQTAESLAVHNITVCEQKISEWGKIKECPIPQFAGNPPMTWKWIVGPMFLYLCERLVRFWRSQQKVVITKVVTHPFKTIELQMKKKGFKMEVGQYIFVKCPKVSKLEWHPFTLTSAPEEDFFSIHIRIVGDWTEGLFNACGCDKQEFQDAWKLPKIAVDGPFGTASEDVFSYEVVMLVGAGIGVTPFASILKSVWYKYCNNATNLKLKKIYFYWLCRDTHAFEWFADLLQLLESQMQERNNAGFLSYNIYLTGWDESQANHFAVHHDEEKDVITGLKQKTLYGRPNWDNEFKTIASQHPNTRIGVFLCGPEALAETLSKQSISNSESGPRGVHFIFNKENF

[19] = molecular target: NADPH oxidase 4 (Homo sapiens) (UniProt Q9NPH5); experiment: compounds shifting NOX4 Amplex Red fluorescence – cell-based, HEK293-NOX4, tetracycline-induced, NOX inhibitor project, primary screen (AID 1160); settings: HEK293-NOX4, Amplex Red H2O2 fluorescence, 45 min; higher = more signal, called active from +8 up or from −8 down
Chain of NADPH oxidase 4 (Homo sapiens) (Q9NPH5 whole entry, looked up): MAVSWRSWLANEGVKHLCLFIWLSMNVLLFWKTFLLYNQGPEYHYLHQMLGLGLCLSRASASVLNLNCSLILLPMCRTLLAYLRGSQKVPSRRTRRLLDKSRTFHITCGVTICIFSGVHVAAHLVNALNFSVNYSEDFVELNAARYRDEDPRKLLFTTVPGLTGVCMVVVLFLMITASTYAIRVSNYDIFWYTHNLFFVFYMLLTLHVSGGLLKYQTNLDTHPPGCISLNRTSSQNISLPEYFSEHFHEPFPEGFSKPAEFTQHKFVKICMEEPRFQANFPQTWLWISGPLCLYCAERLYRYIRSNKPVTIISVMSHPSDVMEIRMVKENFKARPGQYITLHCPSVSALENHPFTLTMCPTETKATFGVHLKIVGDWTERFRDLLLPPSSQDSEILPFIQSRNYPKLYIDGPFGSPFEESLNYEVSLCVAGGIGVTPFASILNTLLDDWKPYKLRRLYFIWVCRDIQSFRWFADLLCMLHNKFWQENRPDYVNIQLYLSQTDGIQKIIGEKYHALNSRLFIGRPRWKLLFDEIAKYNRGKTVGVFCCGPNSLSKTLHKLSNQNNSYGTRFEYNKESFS

[20] = molecular target: NADPH oxidase 5 (Homo sapiens) (UniProt Q96PH1); experiment: compounds shifting NOX5 Amplex Red fluorescence – cell-based, HEK293-NOX5, NOX inhibitor project, primary screen (AID 1161); settings: HEK293-NOX5, ionomycin, 45 min, higher = more signal
Chain of NADPH oxidase 5 (Homo sapiens) (Q96PH1 whole entry, looked up): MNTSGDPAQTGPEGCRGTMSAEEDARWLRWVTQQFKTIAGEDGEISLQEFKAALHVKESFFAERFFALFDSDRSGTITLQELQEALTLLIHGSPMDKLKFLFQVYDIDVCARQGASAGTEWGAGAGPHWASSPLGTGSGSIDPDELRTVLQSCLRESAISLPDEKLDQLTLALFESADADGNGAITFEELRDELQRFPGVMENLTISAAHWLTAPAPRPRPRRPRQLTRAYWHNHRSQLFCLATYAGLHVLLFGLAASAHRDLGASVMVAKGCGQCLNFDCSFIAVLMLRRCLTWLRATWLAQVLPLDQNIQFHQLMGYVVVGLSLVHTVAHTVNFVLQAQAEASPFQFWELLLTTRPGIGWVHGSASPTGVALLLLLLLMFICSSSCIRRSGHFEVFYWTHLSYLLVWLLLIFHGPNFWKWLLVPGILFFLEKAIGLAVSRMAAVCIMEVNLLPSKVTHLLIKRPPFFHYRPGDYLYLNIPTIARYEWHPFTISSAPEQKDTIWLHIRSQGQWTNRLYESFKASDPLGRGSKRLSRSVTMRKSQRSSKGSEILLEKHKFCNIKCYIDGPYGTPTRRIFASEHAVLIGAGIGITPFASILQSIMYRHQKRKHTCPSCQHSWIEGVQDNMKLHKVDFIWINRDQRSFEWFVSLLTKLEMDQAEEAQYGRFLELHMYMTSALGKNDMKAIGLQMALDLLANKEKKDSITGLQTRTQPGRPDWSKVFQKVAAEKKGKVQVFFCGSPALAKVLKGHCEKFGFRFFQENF

SMILES | composite z-score [1] | z-score [2] | z-score [3] | z-score [4] | z-score [5] | composite z-score [6] | composite z-score [7] | composite z-score [8] | composite z-score [9] | composite z-score [10] | z-score [11] | composite z-score [12] | z-score [13] | z-score [14] | z-score [15] | z-score [16] | z-score [17] | z-score [18] | z-score [19] | z-score [20]
C[C@]1(C(=O)O)c2ccccc2C(=O)N(Cc2ccccc2)[C@H]1c1ccc(CO)cc1 | -0.326 | -1.25 (inactive) | 0.461 (inactive) | 0.001 (inactive) | -0.301 (inactive) | -0.867 | -0.176 | -1.06 | -0.224 | -1.98 | 0.576 (inactive) | -0.147 | 3.5 (inactive) | 0.52 (inactive) | 1.06 (inactive) | 0.548 (inactive) | -0.0555 | 0.67 (inactive) | 0.917 (inactive) | 0.42
C=CCOC(=O)[C@H]1[C@@H]2C(=O)O[C@@H](c3ccccc3)[C@@H](c3ccccc3)N2[C@@H](c2ccc(OCCOC(=O)[C@H]3C[C@H]4C(=O)N[C@@H](CCCC[N+](C)(C)C)C(=O)N4[C@H]3c3cccc(OCCO)c3)cc2)[C@]12C(=O)Nc1ccc(I)cc12 | 0.419 | -0.587 (inactive) | -1.08 (inactive) | 0.415 (inactive) | -0.0044 (inactive) | -0.0117 | -0.13 | 0.485 | 0.29 | 1.03 | 0.039 (inactive) | -0.17 | 3.12 (inactive) | 2.53 (inactive) | 1.58 (inactive) | 1.68 (inactive) | 0.4 | 0.822 (inactive) | 0.0287 (inactive) | 0.14
C=CC[C@@H](OC(=O)Nc1ccc(OC)cc1)c1ccc(OCCO)cc1 | -1.2 | -2.05 (inactive) | -0.542 (inactive) | 1.29 (inactive) | 0.0646 (inactive) | -1.21 | -0.237 | -3.71 | -3 | -0.49 | -0.14 (inactive) | -0.0638 | 19.5 (active) | 3.12 (inactive) | -0.149 (inactive) | 0.894 (inactive) | 0.0966 | -4.11 (inactive) | -1.4 (inactive) | -2.78
O=C1O[C@@H](c2ccccc2)[C@@H](c2ccccc2)N2[C@@H](c3ccc(O)cc3)[C@]3(C(=O)Nc4ccc(C#CCCO)cc43)[C@@H](C(=O)NC[C@H](O)c3ccccc3)[C@H]12 | -0.738 | 0.058 (inactive) | 0.142 (inactive) | -1.15 (inactive) | -0.869 (inactive) | -0.791 | -0.128 | -0.664 | 0.229 | 0.304 | 0.646 (inactive) | 0.279 | 2.75 (inactive) | 0.31 (inactive) | 0.283 (inactive) | 0.0695 (inactive) | -0.318 | -0.247 (inactive) | -0.718 (inactive) | -0.159
C=C(CCCC)/C(=C/C[C@@H](OC(=O)c1ccncc1)c1cccc(OCCO)c1)c1cnc2ccccc2c1 | 1.25 | -3.08 (inactive) | -0.772 (inactive) | 3.22 (inactive) | 0.644 (inactive) | 1.49 | 0.194 | 1.22 | 0.0816 | 2.09 | 0.0513 (inactive) | 0.284 | 19.1 (active) | 3.53 (inactive) | 0.902 (inactive) | 1.12 (inactive) | 0.462 | -1.21 (inactive) | -0.36 (inactive) | -0.509
CN1C(=O)[C@@]2(CCS(=O)(=O)c3ccccc3)N=C(c3ccc(OCCCO)cc3)O[C@H]2c2ccccc21 | 0.388 | -4.49 (inactive) | -0.413 (inactive) | 0.0918 (inactive) | -0.196 (inactive) | 1.8 | -0.0384 | 1.55 | 0.397 | 0.203 | 0.583 (inactive) | -0.0003 | 30.1 (active) | 23.3 (active) | 0.141 (inactive) | 0.914 (inactive) | 0.836 | -2.59 (inactive) | 0.479 (inactive) | -0.917
NC(=O)NCC#Cc1ccc2c(c1)[C@]1(C(=O)N2)[C@H](c2ccc(O)cc2)N2[C@H](c3ccccc3)[C@H](c3ccccc3)OC(=O)[C@H]2[C@@H]1C(=O)Nc1nc2ccccc2s1 | 0.303 | -0.623 (inactive) | -1.41 (inactive) | -0.788 (inactive) | -0.988 (inactive) | 0.106 | -0.0018 | 0.374 | -0.0346 | 1.09 | 0.589 (inactive) | 0.127 | 3.28 (inactive) | 2.86 (inactive) | 0.904 (inactive) | 2.09 (inactive) | 0.0298 | 0.0666 (inactive) | -1.01 (inactive) | 0.17
C=C(/C=C/CNS(=O)(=O)c1ccc(C)cc1)[C@H](O)[C@H]1CCCN1S(=O)(=O)c1ccccc1[N+](=O)[O-] | 0.118 | -1.58 (inactive) | 1.01 (inactive) | 6.84 (inactive) | -1.17 (inactive) | 0.337 | -0.0791 | 0.361 | 0.388 | 0.758 | 0.611 (inactive) | -0.185 | 11.5 (active) | 1.43 (inactive) | 0.643 (inactive) | 0.647 (inactive) | 0.229 | -0.358 (inactive) | -1.6 (inactive) | -1.6
